For 59 molecules, inhibition results are on record in PubChem BioAssay AID1159606 (Sanford-Burnham Center for Chemical Genomics, 2016).

The whole screen tested about 360,000 compounds, of which about 7,300 (2%) were called active. This is one part of a sample in which actives are shown more often than they occur. Cut-off read from the data, not from the text of the source: active = inhibition above about 50%; inactive = the rest.

The inhibition is the change of the read-out against control, counted positive when it falls.

This test can be described thus: blockers of TWEAK-induced Fn14 reporter activity – luciferase reporter cells, uHTS, primary screen (AID 1159606). The following applies: TWEAK-stimulated Fn14 reporter cells, luciferase luminescence, 8 h; at 10 µM; active compounds read high. On the technique in general: A reporter such as luciferase makes a cellular process visible.
Turning to `O=c1c2c(nc3cc(-c4cccc(Cl)c4)[nH]n13)CCCC2`, the inhibition is 75.5% (active).
On to `COc1ccc(S(=O)(=O)N2C[C@H]3CON(C)[C@H]3C[C@H]2c2cccc(Br)c2)cc1`, for which the inhibition is -6.92% (inactive).
Next, `Cc1cccc(C)c1NC(=O)CN1CCN(c2ccc(F)cc2)CC1`: 0% (inactive); `COc1cccc(-n2c(=S)[nH]c3c(oc4ccccc43)c2=O)c1`: 22.3% (inactive).
Regarding `N#Cc1cccc(NC(=O)COC(=O)c2ccccc2C(=O)c2ccc(Cl)c([N+](=O)[O-])c2)c1`, the inhibition is 99.5% (active).
With `Cc1ccc(NC(=O)NC(=O)c2ccccc2)cc1F` the figure was -37.5% (inactive).
As to `CCc1ccc2oc(-c3ccc(N)cc3)nc2c1`, the inhibition is 60.2% (active).
For the molecule `CCOC(=O)C1CCCN(C(=O)C2CCN(S(=O)(=O)c3ccc(Cl)c(C(F)(F)F)c3)CC2)C1` (centres undefined), the inhibition is -2.02% (inactive).
With `O=C(C1CCN(S(=O)(=O)c2ccc(Br)s2)CC1)N1CCN(c2ccccc2)CC1` the figure was 35.1% (inactive); with `O=C(Oc1ccc(-c2nc(-c3ccccn3)no2)cc1)c1ccccc1`, 92.9% (active); with `CC(=NC1CCN(Cc2ccccc2)CC1)c1c(O)[nH]c(=O)[nH]c1=O`, 0.57% (inactive).
On to `O=C(Nc1ccccn1)C1CCN(S(=O)(=O)c2ccc3c(c2)OCCO3)CC1`, for which the inhibition is -16% (inactive).
With `Cc1ccc(-c2nc3c(Cl)cc(C(F)(F)F)cn3c2Cc2cccc(Cl)c2)cc1` the figure was 25.6% (inactive).
In the case of `CCCCCc1c(Cc2ccccc2)ncn1CCc1ccccc1OC`, the inhibition is 24.1% (inactive).
Turning to `Cc1ccc(S(=O)(=O)N2CCC(=O)N([C@H](COCc3ccccc3)C(C)C)CC2)cc1`, the inhibition is -20.6% (inactive).
On to `CC(=O)Nc1ccc(C(=O)CSc2nnc(Cc3ccccc3)o2)cc1`, for which the inhibition is -13.6% (inactive).
On to `CCCSC(=S)NC1CCS(=O)(=O)C1` (centres undefined), for which the inhibition is 78.9% (active).
Next, `Cc1ccc(-c2c(C)n([O-])c3c([n+]2=O)CCC3)cc1`: 19% (inactive); `OCCNCCOc1ccc(Cl)c(Cl)c1`: 5.07% (inactive); `Cc1ccc(CNC(=O)CCCNC(=O)c2ccc(Cl)cc2)n1C`: -27.7% (inactive).
As for `COc1ccc(N2CCN(C(=O)C3CCN(S(=O)(=O)c4ccc(C)cc4)CC3)CC2)cc1`, the inhibition is -13.2% (inactive).
With `CCOc1ccc(S(=O)(=O)NCC2CCCO2)cc1` (centres undefined) the figure was -13.5% (inactive).
Next, `COc1ccc(C(C)(NC(C)=O)c2nc(-c3ccc(S(C)(=O)=O)cc3)cs2)cc1` (centres undefined): -12.5% (inactive).
Consider `COC(=O)c1ccc2nc(C3CCCCC3)c(Cc3cccc(F)c3)n2c1`, for which the inhibition is -20.2% (inactive).
`Cc1ccc(C)c(NC(CC(=O)c2ccccc2)C(=O)OCC(=O)c2cccs2)c1` (centres undefined): the inhibition was -31.8% (inactive).
Next, `COc1cccc(C(=O)N/N=C(\C)c2cccc(NC(=O)c3ccc(F)cc3)c2)c1OC`: -20% (inactive); `COc1ccc(Nc2ncc(F)c(N3CCOCC3)n2)cc1`: 60.1% (active).
Next, `COc1ccc(-n2ncc3c(SCC(=O)NNC(C)=O)ncnc32)cc1`: 14.6% (inactive).
With `C=CCN(C(=O)Nc1ccc2c(c1)nc(C)n2C)c1ccccc1` the figure was -7.06% (inactive); with `C/C(=C\c1ccccc1)C1NC(=O)c2c(sc3c2CCCC3)N1` (centres undefined), 77% (active).
For `O=C(NCc1ccccc1)C1c2ccccc2OCC(=O)N1C1CC1` (centres undefined), the inhibition is 4.34% (inactive).
As for `CC(=O)Nc1cc(-c2ccccc2N(C)C)cn2c(-c3ccc(F)c(Cl)c3)cnc12`, the inhibition is -9.86% (inactive).
With `CC(C)(C)c1ccc(Cn2nnc3c(=O)[nH]c(C4CCCN(C(=O)c5ccco5)C4)nc32)cc1` (centres undefined) the figure was 25.6% (inactive); with `CC(C)C[C@@H]1Cc2[nH][nH]c(=O)c2[C@H](CCc2ccccc2)O1`, 17% (inactive); with `CCN1C(=O)/C(=C2\SC(N3CCCCC3)=NC2=O)c2ccccc21`, -25.1% (inactive).
As to `Cc1ccc(F)c(S(=O)(=O)NC(=O)C2(C)CCN2C(=O)c2ccco2)c1` (centres undefined), the inhibition is 4.06% (inactive).
For the molecule `CCOc1ccc(NCCC(=O)c2ccc3c(c2)OCO3)cc1`, the inhibition is -3.49% (inactive).
`O=C(Nc1ccc2c(c1)OCO2)C1CC1(Cl)Cl` (centres undefined): the inhibition is -7.08% (inactive).
Next, `Cc1ccc(Sc2ccc(NC(=O)c3ccc(F)cc3)cc2C#N)cc1`: -7.53% (inactive); `Cc1cc(C)c(C)c(S(=O)(=O)Nc2cccnc2)c1C`: -12.5% (inactive); `O=C(COC(=O)c1cc(=O)[nH]c2ccccc12)Nc1nc(-c2cccc(Br)c2)cs1`: 75.8% (active).
As for `COc1cccc2cc(C(=O)N3CCN(C(=O)c4ccccc4)CC3)c(=O)oc12`, the inhibition is 11.9% (inactive).
Next, `O=C(CN1C(=O)/C(=C/c2ccccc2F)Sc2ccccc21)NCc1cccnc1`: 52.7% (active); `C#CCNC(=O)C1=C[C@@H](c2ccccc2)[C@H](CCCO)[C@@H](OCC)O1`: 4.59% (inactive).
With `Cn1nnc2cc(C(=O)NCCC3=CCCCC3)ccc21` the figure was 51.2% (active); with `CN1OC[C@@H]2CN(S(=O)(=O)c3cccc4ccccc34)[C@H](c3ccc(N4CCCCC4)cc3)C[C@@H]21`, -7.73% (inactive).
With `CCCS(=O)(=O)NC(=O)C1(C)CCCN(C(=O)c2cccs2)C1` (centres undefined) the figure was -4% (inactive); with `NC(=O)c1ncn([C@@H]2O[C@H](CN=C3NS(=O)(=O)c4ccccc43)[C@@H](O)[C@H]2O)n1`, -2.64% (inactive).
In the case of `Cc1nc(SCC(=O)c2ccccc2)c([N+](=O)[O-])[nH]1`, the inhibition is 9.51% (inactive).
Turning to `Cn1c(SCC(=O)Nc2ccc(N3CCOCC3)cc2)nnc1C(F)(F)F`, the inhibition is -2.56% (inactive).
With `CC(=O)c1ccc(OCC(=O)N(C)C2CCS(=O)(=O)C2)cc1` (centres undefined) the figure was 0.02% (inactive).
In the case of `CC(=O)c1c(C)[nH]c(C(=O)OCC(=O)Nc2sc3c(c2C#N)CCCC3)c1C`, the inhibition was 64.3% (active).
Turning to `COc1cccc(CNc2nc(NCc3cccs3)nc3ccsc23)c1`, the inhibition is -13.7% (inactive).
Turning to `CS(=O)(=O)N(CC(=O)N1CCN(Cc2ccccc2)CC1)c1ccc2c(c1)OCCO2`, the inhibition is 14.7% (inactive).
Regarding `COc1ccc(CCNC(=S)NC(=O)/C=C/c2ccc(C)cc2)cc1OC`, the inhibition was -15.4% (inactive).
Take `Cc1ccc2nc(-c3ccc(NC(=O)c4cccnc4)cc3)oc2c1`: the inhibition is 71.4% (active).
Take `CCCCNC(=O)CSc1nc2ccc(NC(=O)CSc3nnc(N)s3)cc2s1`: the inhibition was 23.8% (inactive).
Turning to `COc1ccccc1/C=C/C1=NC(=C\N(C)C)/C(=O)O1`, the inhibition is -17.3% (inactive).
In the case of `O=C(CNc1ccccc1N1CCCC1=O)Nc1cc(Cl)ccc1-n1cncn1`, the inhibition was 2.85% (inactive).
